Results: PubChem BioAssay AID1508622 (National Center for Advancing Translational Sciences (NCATS), 2021)
Activity calls are given as the source filed them. A call without a number means that no potency is given here. Calls come from the whole dose curve; as a rule, active = well fitted activation curve with a large enough effect; inconclusive = small, poorly fitted or top-dose-only effect; inactive = no such curve, though single readings can be large or run the other way.

Assay: Confirmatory qHTS for Identification of Small Molecule Activators of Huntingtin-Antisense Promoter Activity
Settings: HEK293 HTT-AS promoter firefly luciferase reporter, 24 h; series mostly up to 57.5 µM
Method in brief: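 HEK293 luciferase reporter cells, 2,500/well, cultured 24 h, then exposed to compounds at up to 57.5 uM final for 24 h at 37C. Firefly luciferase luminescence read; normalized to vehicle (0%) and zero RLU (-100%).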
Potency is the fitted concentration of half-maximal effect.

Structure (SMILES)	Potency
CCOC(=O)c1ccc(N2C(=O)c3[nH]nc(-c4ccccc4)c3C2c2cccs2)cc1 (configuration not stated)	inactive
COc1ccccc1NC(=O)CSc1nnc2c(n1)[nH]c1ccccc12	inactive
COc1ccccc1C(=O)N1c2ccccc2C(C)(c2ccc(Cl)cc2)CC1(C)C (configuration not stated)	inactive
Cc1ccc(-c2cc(N)n(Cc3cccc(Cl)c3)n2)cc1	inactive
CCOc1cc(C(=O)Nc2ccc3oc(-c4ccc(CC)cc4)nc3c2)cc(OCC)c1OCC	inactive
CCCCC(CC)CNC(=O)Cc1ccc(-n2c(=O)[nH]c3ccccc3c2=O)cc1 (configuration not stated)	inactive
COc1ccc(CN2CCc3c(c(=O)n4ncc(C(=O)N5CCN(c6ccccc6OC)CC5)c4n3C)C2)cc1	inactive
COc1ccc(-c2noc(Cn3c(=O)c4ccccc4n(CC(=O)Nc4cccc(C(F)(F)F)c4)c3=O)n2)cc1	inactive
CCCS(=O)(=O)NCCc1sc2nc(-c3ccc(Cl)cc3)nn2c1C	inactive
Cc1ccc(Cn2c(SCc3ccc(C(=O)N4CCCCC4)cc3)nc3ccncc32)cc1	inactive
CN(C)CCNC(=O)C1CCN(Cc2cc3ccccc3n2Cc2ccccc2)CC1	inactive
Cn1c(=O)n(C)c2cc(NS(=O)(=O)c3ccc(F)cc3)ccc21	inactive
CCOC(=O)C1CCCN(C(=O)Cn2c(=O)cc(C)c3c(C)nn(C)c32)C1 (configuration not stated)	inactive
CN(C)C(=O)COC(=O)Cc1ccc(OC(=O)c2ccc(N=C(N)N)cc2)cc1	inactive
COc1ccc2oc(=O)c(C(=O)NCCc3c(C)[nH]c4ccc(C)cc34)cc2c1	inactive
CSc1ccc(/C=C/c2nc3ccccc3n2S(=O)(=O)c2ccc(F)c(C)c2)cc1	135 nM (active)
CCOc1ccccc1CNC(=O)C(CC)n1nc(C)c2c(C)n(-c3ccccc3)nc2c1=O (configuration not stated)	inactive
CCc1ccc(CNC(=O)c2sc3ncccc3c2-n2c(C)ccc2C)cc1	inactive
CCc1ccc(NC(=O)C2CCCN(S(=O)(=O)c3ccc(F)cc3)C2)cc1 (configuration not stated)	inactive
COc1ccc(Cn2c(SCc3ccc(C(=O)NC4CCCCC4)cc3)nc3ccncc32)cc1	inactive
CCN1C(=O)c2ccccc2Sc2ccc(NC(=O)Nc3cccc([N+](=O)[O-])c3C)cc21	inactive
Cc1cccc(NC(=O)c2c(NC(=O)C(F)(F)F)sc3c2CCCCC3)c1	inactive
